Experimental data as given in PubChem BioAssay AID1159580 (chemical genetic matrix, 2015).
About 2,000 (36%) of roughly 5,500 compounds were called active. Another 18% or so got no clear call; they are omitted. Cut-off read from the data, not from the text of the source: active = normalized growth mostly below about 0.91 (no sharp cut-off); inconclusive = no clear call, values can overlap the other calls; inactive = mostly above about 0.92. The list shows a part of the results.

Assay: chemical genetic growth profiling, strain panel (AID 1159580);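 note: tested at 20 µM; growth read once vehicle control cultures reached saturation at 30 °C; 1 = growth at the plate median or of vehicle wells; lower values mean less growth of the strain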
Conditions: S. cerevisiae deletion strains, growth OD

Measured: normalized growth

CCC1OC(=O)[C@H](C)C(=O)[C@H](C)[C@@H](OC2O[C@H](C)C[C@H](N(C)C)[C@H]2O)[C@](C)(OC)C2(CCCn3cnc(-c4cccnc4)c3)C[C@@H](C)C(=O)[C@H](C)[C@H]3N(C2)C(=O)O[C@]13C (stereo partly drawn)
inactive: locus YAL013W, strain DEP1, stronger effect = lower value 1 | locus YAL021C, strain ccr4, stronger effect = lower value 0.973 | locus YAL026C, strain drs2, stronger effect = lower value 0.976 | locus YAL030W, strain snc1, stronger effect = lower value 0.981 | locus YBL061C, strain skt5, stronger effect = lower value 0.98 | locus YBR009C, strain hhf1, stronger effect = lower value 0.962 | locus YBR021W, strain FUR4, stronger effect = lower value 1 | locus YBR023C, strain chs3, stronger effect = lower value 0.998 | locus YBR171W, strain sec66, stronger effect = lower value 0.984 | locus YBR229C, strain ROT2, stronger effect = lower value 1 | locus YBR231C, strain swc5, stronger effect = lower value 0.984 | locus YBR279W, strain paf1, stronger effect = lower value 0.996 | locus YCL011C, strain gbp2, stronger effect = lower value 0.981 | locus YCL016C, strain dcc1, stronger effect = lower value 0.975 | locus YCL029C, strain bik1, stronger effect = lower value 1 | locus YCL069W, strain vba3, stronger effect = lower value 0.979 | locus YCR088W, strain abp1, stronger effect = lower value 0.979 | locus YDL005C, strain med2, stronger effect = lower value 0.989 | locus YDL035C, strain GPR1, stronger effect = lower value 1.01 | locus YDL040C, strain nat1, stronger effect = lower value 0.982 | locus YDL074C, strain BRE1, stronger effect = lower value 1.02 | locus YDL101C, strain DUN1, stronger effect = lower value 1.01 | locus YDL134C, strain PPH21, stronger effect = lower value 1.01 | locus YDL185W, strain tfp1, stronger effect = lower value 1.01 | locus YDL192W, strain arf1, stronger effect = lower value 1.01 | locus YDR001C, strain nth1, stronger effect = lower value 0.983 | locus YDR069C, strain doa4, stronger effect = lower value 0.996 | locus YDR101C, strain arx1, stronger effect = lower value 0.985 | locus YDR137W, strain rgp1, stronger effect = lower value 0.937 | locus YDR150W, strain NUM1, stronger effect = lower value 1.01 | locus YDR159W, strain sac3, stronger effect = lower value 0.96 | locus YDR162C, strain NBP2, stronger effect = lower value 1.02 | locus YDR195W, strain ref2 0.968 | locus YDR297W, strain sur2, stronger effect = lower value 0.982 | locus YDR318W, strain mcm21, stronger effect = lower value 1 | locus YDR334W, strain swr1, stronger effect = lower value 0.977 | locus YDR335W, strain msn5, stronger effect = lower value 0.976 | locus YDR388W, stronger effect = lower value 1.01 | locus YDR392W, strain spt3, stronger effect = lower value 0.936 | locus YDR502C, strain sam2, stronger effect = lower value 0.991 | locus YEL003W, strain gim4, stronger effect = lower value 0.958 | locus YEL037C, strain rad23, stronger effect = lower value 0.975 | locus YEL061C, strain CIN8 (second series), stronger effect = lower value 0.983 | locus YEL061C, strain CIN8, stronger effect = lower value 1 | locus YER015W, strain faa2, stronger effect = lower value 0.987 | locus YER016W, strain bim1, stronger effect = lower value 0.992 | locus YER110C, stronger effect = lower value 0.993 | locus YER111C, strain swi4, stronger effect = lower value 0.964 | locus YER155C, strain BEM2 (second series), stronger effect = lower value 1.02 | locus YER155C, strain BEM2, stronger effect = lower value 1.01 | locus YER167W, strain BCK2, stronger effect = lower value 1.01 | locus YFR010W, strain ubp6, stronger effect = lower value 0.995 | locus YGL078C, strain dbp3, stronger effect = lower value 1.01 | locus YGL086W, strain mad1, stronger effect = lower value 0.995 | locus YGL167C, strain pmr1, stronger effect = lower value 0.986 | locus YGL173C, strain kem1, stronger effect = lower value 0.975 | locus YGL227W, strain vid30, stronger effect = lower value 0.978 | locus YGL240W, strain doc1, stronger effect = lower value 0.994 | locus YGL248W, strain PDE1, stronger effect = lower value 1 | locus YGL253W, strain hxk2, stronger effect = lower value 0.965 | locus YGR078C, strain PAC10, stronger effect = lower value 1.03 | locus YGR135W, strain pre9, stronger effect = lower value 0.993 | locus YGR229C, strain SMI1, stronger effect = lower value 1.01 | locus YGR252W, strain gcn5, stronger effect = lower value 0.965 | locus YHR013C, strain ard1, stronger effect = lower value 0.96 | locus YHR027C, strain rpn1, stronger effect = lower value 0.99 | locus YHR030C, strain SLT2, stronger effect = lower value 0.999 | locus YHR079C, strain IRE1 (second series), stronger effect = lower value 0.991 | locus YHR094C, strain hxt1, stronger effect = lower value 1 | locus YHR129C, strain ARP1, stronger effect = lower value 1 | locus YHR142W, strain chs7, stronger effect = lower value 0.973 | locus YHR200W, strain rpn10, stronger effect = lower value 1 | locus YIL066C, strain RNR3, stronger effect = lower value 1.01 | locus YIL073C, strain SPO22, stronger effect = lower value 0.991 | locus YIL125W, strain kgd1, stronger effect = lower value 1 | locus YIR030C, strain dcg1, stronger effect = lower value 0.999 | locus YJL092W, strain hpr5, stronger effect = lower value 0.979 | locus YJL095W, strain BCK1 (second series), stronger effect = lower value 0.995 | locus YJL095W, strain BCK1, stronger effect = lower value 1 | locus YJL115W, strain asf1, stronger effect = lower value 0.973 | locus YJL129C, strain trk1, stronger effect = lower value 1.01 | locus YJL134W, strain LCB3, stronger effect = lower value 1.01 | locus YJL154C, strain vps35, stronger effect = lower value 0.977 | locus YJL164C, strain tpk1, stronger effect = lower value 0.977 | locus YJL166W, strain qcr8, stronger effect = lower value 0.998 | locus YJL168C, strain set2, stronger effect = lower value 0.999 | locus YJL187C, strain SWE1 (second series), stronger effect = lower value 0.999 | locus YJL187C, strain SWE1, stronger effect = lower value 0.984
